Results: PubChem BioAssay (EPA / NIEHS)
“And” between values parts separate entries of the source, which are not always exact repeats. Equal entries are not always repeated. Records with an inconclusive call do not appear. More than one record can exist for a structure, and the calls need not agree. The source made the active and inactive calls. How the source made its calls: active means hit-call score of the fitted dose curve at least 0.9, where 1 is the maximum; inconclusive means response in the unintended direction; inactive means score below 0.9.

Legend:
[1] = target: Cellular tumor antigen p53 (Homo sapiens) (UniProt P04637); experiment: TOX21_p53_BLA_p5_ratio: Tox21 HCT-116 p53 Agonism Beta-lactamase Assay, Ratio, Phase 5 (AID 2283599)
In short: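 Beta-lactamase reporter ratio (blue 460 nm over green 530 nm, 405 nm excitation) after 2 h CCF4-AM loading, in HCT-116 cells exposed 16 h at 37 C to compounds pinned at 217-fold dilution. Increases relative to DMSO baseline scored.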

[2] = TOX21_p53_BLA_p5_viability: Viability Assessment in the Tox21 HCT-116 p53 Agonism Beta-lactamase Assay, Phase 5 (AID 2283600)
In short: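 Luciferase-coupled ATP quantitation of cells treated for 16 h (37C, 5% CO2) with test chemicals delivered in DMSO via a 217-fold dilution; 4000 cells/well; reagent incubated 30 min at room temperature before luminescence reading.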

[3] = target: Cellular tumor antigen p53 (Homo sapiens) (UniProt P04637); experiment: TOX21_p53_BLA_p4_ratio: Tox21 HCT-116 p53 Agonism Beta-lactamase Assay, Ratio, Phase 4 (AID 2283601)
In short: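 Signal is the blue/green (460nm/530nm) ratio of cleaved versus uncleaved CCF4-AM substrate, read after 2 h substrate loading. Cells were HCT116 carrying the p53-responsive beta-lactamase reporter, dosed 16 h at 37C, 5% CO2; CellTiter-Glo measured in parallel.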

[4] = Tanguay_ZF_120hpf_MORT_legacy: (Legacy) Oregon State University Tanguay Lab 120 Hour Post-fertilization zebrafish Assay for Mortality (AID 2283633);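 on AC50: fitted as increase in binary mortality versus DMSO negative control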
In short: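 Dechorionated Tropical 5D wild-type zebrafish embryos, one per well from 6 hpf, were statically exposed at 28C in the dark until 120 hpf (0.64% DMSO final). Mortality was scored as present/absent by brightfield microscopy, fitted positively versus DMSO.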

[5] = Tanguay_ZF_120hpf_YSE_legacy: (Legacy) Oregon State University Tanguay Lab 120 Hour Post-fertilization zebrafish Assay for Yolk Sac Edema (AID 2283634);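 on AC50: actives raise the incidence of yolk sac edema above the DMSO baseline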
In short: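 Tropical 5D wild-type embryos, dechorionated with pronase at 4 hpf, were exposed singly from 6 hpf to 120 hpf under static, sealed, dark conditions at 28C with 0.64% DMSO final. Yolk sac edema was scored present/absent by brightfield microscopy.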

[6] = Tanguay_ZF_120hpf_AXIS_legacy: (Legacy) Oregon State University Tanguay Lab 120 Hour Post-fertilization zebrafish Assay for Body Axis Malformation (AID 2283635);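 on AC50: potency for an increased fraction of larvae scored with body axis malformation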
In short: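 Tropical 5D wild-type zebrafish embryos, dechorionated with pronase at 4 hpf, were placed singly in wells at 6 hpf and exposed statically to test chemical (0.64% DMSO final) at 28C until 120 hpf, then scored by brightfield for body axis defects.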

[7] = Tanguay_ZF_120hpf_EYE_legacy: (Legacy) Oregon State University Tanguay Lab 120 Hour Post-fertilization zebrafish Assay for Eye Malformation (AID 2283636);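 further: binary presence or absence of eye malformation scored by brightfield in 120 hpf larvae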
In short: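 Binary brightfield scoring of eye defects at 120 hpf after static exposure from 6 hpf of single pronase-dechorionated wild-type embryos (28C, 0.64% DMSO). Non-mortality endpoints omitted where embryos died; fit vs DMSO.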

[8] = Tanguay_ZF_120hpf_SNOU_legacy: (Legacy) Oregon State University Tanguay Lab 120 Hour Post-fertilization zebrafish Assay for Snout Malformation (AID 2283637)
In short: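 Binary snout-malformation call at 120 hpf in wild-type 5D embryos, chorion removed by pronase, under static exposure from 6 hpf at 28C (0.64% DMSO). Embryos dying by 24 or 120 hpf excluded.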

[9] = Tanguay_ZF_120hpf_JAW_legacy: (Legacy) Oregon State University Tanguay Lab 120 Hour Post-fertilization zebrafish Assay for Jaw Malformation (AID 2283638);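 further: active means more embryos with jaw malformation than DMSO controls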
In short: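 Tropical 5D wild-type embryos, dechorionated with pronase at 4 hpf, were placed singly per well at 6 hpf and statically exposed at 28C until 120 hpf (0.64% DMSO final). Jaw malformation scored as present/absent by brightfield microscopy at 120 hpf, analyzed relative to DMSO.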

[10] = Tanguay_ZF_120hpf_OTIC_legacy: (Legacy) Oregon State University Tanguay Lab 120 Hour Post-fertilization zebrafish Assay for Otic Vesicle Malformation (AID 2283639)
In short: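 Binary scoring of otic vesicle defects at 120 hpf in zebrafish (Tropical 5D) held under static exposure at 28C, sealed and shaded, with final DMSO 0.64%. Embryos dying by 24 or 120 hpf excluded; fitted positively against DMSO.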

[11] = Tanguay_ZF_120hpf_PE_legacy: (Legacy) Oregon State University Tanguay Lab 120 Hour Post-fertilization zebrafish Assay for Pericardial Edema (AID 2283640);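 on AC50: potency for increased incidence of pericardial edema versus DMSO baseline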
In short: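 Tropical 5D wild-type zebrafish embryos were exposed statically to 120 hpf at 28C, sealed and foil-covered, in 0.64% DMSO final. Pericardial edema was scored present/absent by brightfield microscopy; dead embryos were not scored.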

[12] = Tanguay_ZF_120hpf_BRAI_legacy: (Legacy) Oregon State University Tanguay Lab 120 Hour Post-fertilization zebrafish Assay for Brain Malformation (AID 2283641)
In short: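 Tropical 5D wild-type zebrafish embryos were exposed statically in sealed, foil-covered plates at 28C until 120 hpf, with 0.64% (vol/vol) final DMSO. Brain malformation was scored present/absent by brightfield microscopy, relative to DMSO baseline.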

[13] = Tanguay_ZF_120hpf_SOMI_legacy: (Legacy) Oregon State University Tanguay Lab 120 Hour Post-fertilization zebrafish Assay for Somite Malformation (AID 2283647)
In short: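 Tropical 5D wild-type zebrafish embryos, dechorionated with pronase at 4 hpf, were placed singly at 6 hpf and statically exposed until 120 hpf at 28C in 0.64% DMSO. Somite malformation was scored present/absent by brightfield microscopy versus DMSO.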

[14] = Tanguay_ZF_120hpf_PFIN_legacy: (Legacy) Oregon State University Tanguay Lab 120 Hour Post-fertilization zebrafish Assay for Pectoral Fin Malformation (AID 2283648);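 further: each larva judged yes or no for fin defect by brightfield with dead larvae skipped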
In short: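 Pectoral fin malformation was recorded as a binary endpoint at 120 hpf in wild-type Tropical 5D larvae, which had been dechorionated and exposed statically from 6 hpf at 28C in 0.64% DMSO. Dead embryos were excluded.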

[15] = Tanguay_ZF_120hpf_CFIN_legacy: (Legacy) Oregon State University Tanguay Lab 120 Hour Post-fertilization zebrafish Assay for Caudal Fin Malformation (AID 2283649)
In short: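 Tropical 5D wild-type embryos, dechorionated with pronase at 4 hpf, were placed singly in wells at 6 hpf and statically exposed to compound at 28C until 120 hpf (0.64% DMSO). Caudal fin malformation was scored present/absent by brightfield microscopy.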

[16] = Tanguay_ZF_120hpf_CIRC_legacy: (Legacy) Oregon State University Tanguay Lab 120 Hour Post-fertilization zebrafish Assay for Circulatory Malformation (AID 2283651)
In short: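 Binary circulatory malformation call at 120 hpf by brightfield imaging of zebrafish larvae; chorion removed at 4 hpf, static exposure from 6 hpf in sealed dark plates at 28C, final DMSO 0.64%; non-mortality endpoints skipped if embryo died.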

[17] = Tanguay_ZF_120hpf_SWIM_legacy: (Legacy) Oregon State University Tanguay Lab 120 Hour Post-fertilization zebrafish Assay for Swim Bladder Malformation (AID 2283654);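 further: swim bladder malformation in each larva scored yes or no under brightfield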
In short: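 Scoring is binary for swim bladder defects at 120 hpf, by brightfield inspection of zebrafish larvae. Embryos were exposed singly from 6 hpf after pronase dechorionation, at 28C with 0.64% DMSO; mortality excluded scoring.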

[18] = Tanguay_ZF_120hpf_TRUN_legacy: (Legacy) Oregon State University Tanguay Lab 120 Hour Post-fertilization zebrafish Assay for Truncated Body (AID 2283655)
In short: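 Tropical 5D wild-type embryos, dechorionated with pronase at 4 hpf, were placed singly in wells at 6 hpf and statically exposed at 28C until 120 hpf, final DMSO 0.64%. Truncated body was scored present/absent by brightfield microscopy.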

[19] = Tanguay_ZF_120hpf_NC_legacy: (Legacy) Oregon State University Tanguay Lab 120 Hour Post-fertilization zebrafish Assay for Notochord and Tail Malformation (AID 2283656)
In short: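 Binary scoring of notochord distortion by brightfield microscopy; embryos dying were not scored. Wild-type Tropical 5D embryos, chorion removed, exposed singly and statically from 6 to 120 hpf, 28C, sealed, 0.64% DMSO.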

[20] = Tanguay_ZF_120hpf_PIG_legacy: (Legacy) Oregon State University Tanguay Lab 120 Hour Post-fertilization zebrafish Assay for Pigmentation Malformation (AID 2283650)
In short: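 Pigment malformation recorded as a binary call at 120 hpf in zebrafish (Tropical 5D) exposed singly from 6 hpf after pronase dechorionation. Static, sealed, 28C exposure, 0.64% DMSO; mortality excludes scoring; positive-direction fit against DMSO.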

Measured: AC50

Cellular tumor antigen p53 (Homo sapiens), sequence (P04637 whole entry, looked up): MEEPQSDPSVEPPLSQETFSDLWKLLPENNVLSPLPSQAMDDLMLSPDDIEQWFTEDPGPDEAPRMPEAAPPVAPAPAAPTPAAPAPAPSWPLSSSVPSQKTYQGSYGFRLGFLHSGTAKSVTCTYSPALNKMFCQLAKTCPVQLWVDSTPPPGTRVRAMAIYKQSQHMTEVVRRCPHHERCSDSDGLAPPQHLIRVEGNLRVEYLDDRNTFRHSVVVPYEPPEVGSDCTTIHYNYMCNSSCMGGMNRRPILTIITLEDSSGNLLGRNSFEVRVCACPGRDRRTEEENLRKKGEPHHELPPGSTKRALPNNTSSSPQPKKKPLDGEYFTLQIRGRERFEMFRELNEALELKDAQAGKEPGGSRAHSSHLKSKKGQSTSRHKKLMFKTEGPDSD

COC(=O)c1ccc(C(=O)OC)cc1
active: [5] 37 µM | [6] 21.1 µM | [7] 34 µM | [8] 30.2 µM | [9] 32.7 µM | [11] 28.9 µM | [12] 44.4 µM | [17] 12.3 µM
not listed: [20]
inactive: all other assays above

Nc1ccn([C@H]2CC[C@@H](CO)O2)c(=O)n1
inactive: [1] | [3]

CCCC(O)C(CC)CO (configuration not stated)
inactive: [1] | [3]

O=C(C=Cc1ccccc1)OCCCc1ccccc1
inactive: [1] | [2] | [3]

CC/C(=C(\c1ccccc1)c1ccc(OCCN(C)C)cc1)c1ccccc1
active: [1] 75.4 µM [middle of 4 runs] | [2] 64.3 µM [middle of 4 runs] | [3] 40 µM and 84.5 µM and 42 µM | [4] 31.4 µM
inactive: [3] | [4] | [5] | [6] | [8] | [10] | [11] | [13] | [14] | [15] | [20] | [16] | [17] | [18] | [19]

CCCCCCOC(C)=O
inactive: [1] | [2] | [3]

NCCCOCCOCCOCCCN
inactive: [1] | [3]

CCC(C)(C)C1CCC(OC)CC1 (configuration not stated)
inactive: [1] | [3]

CCCc1ccc(O)cc1
inactive: [1] | [3]

ClCCOCCOCCCl
inactive: [1] | [2] | [3]

CCCCOCCOCCOCCO
inactive: [1] | [3]

CCCCCc1cccc(=O)o1
inactive: [1] | [3]

CC(=O)Nc1cc(S(=O)(=O)O)cc2cc(S(=O)(=O)O)c(N=Nc3ccccc3)c(O)c12
inactive: [1] | [2] | [3]

CC1(C)CC(N)CC(C)(CN)C1 (configuration not stated)
inactive: [1] | [3]

CC(=O)CC(C)(C)C1CCCCC1
inactive: [1] | [2] | [3]

Cc1ccc(C(C)(C)O)cc1
inactive: [1] | [3]

CC(C)Cc1ccccc1
inactive: [1] | [2] | [3]

CC(C)COC(=O)c1ccccc1O
inactive: [1] | [3]

CCCc1ccc(N)cc1
inactive: [1] | [3]

C=C1CC/C=C(\C)CC[C@@H]2[C@@H]1CC2(C)C
inactive: [1] | [3]

C=CC(=O)OCCCCCC
inactive: [1] | [3]
